Assay results: PubChem BioAssay
Activity calls are given as the source filed them.

Key:
[1] = test system: PRMT1 (protein arginine N-methyltransferase 1); test: PRMT1 binders on small-molecule microarrays, primary screen, biochemical, small-molecule microarray, 635 nm fluorescence (AID 1088); conditions: small-molecule microarray binding, higher = more signal;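 note: binding of Prmt1 protein to compounds spotted on small-molecule microarray slides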
[2] = yeast growth modulation, basal conditions, primary screen, YJM789 clinical isolate, OD600, 24 h (AID 1089);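 note: growth of clinical yeast isolate S. cerevisiae YJM 789 seeded 1000 cells per well; test concentration not given here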; conditions: S. cerevisiae YJM789 growth, higher = more signal, called active from +8 up or from −8 down
[3] = fission yeast growth modulation, primary screen, strain 972, OD600, 24 h, no modulator (AID 1090);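 note: basal condition with compound alone and no growth modifier present; test concentration not given here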; conditions: S. pombe 972 growth, higher = more signal, called active from +8 up or from −8 down
[4] = S. cerevisiae growth modulation with rapamycin, primary screen, strain BY4716, OD600, 96 h (AID 1091); conditions: higher = more signal, called active from +8 up or from −8 down; note: test concentration not given here
[5] = target: Torsin-1A-interacting protein 2 (Homo sapiens) (UniProt Q8NFQ8); test: LULL1 binders on small-molecule microarray, primary screen, cell lysate, human LULL1 lysate, 635/667 nm fluorescence (AID 1092); conditions: hLULL1 lysate binding, 635 nm fluorescence, higher = more signal;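 note: probe is lysate of COS7 cells overexpressing human LULL1; score merges per-feature 667 nm fluorescence with signal-to-noise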
Chain of Torsin-1A-interacting protein 2 (Homo sapiens) (Q8NFQ8 whole entry, looked up): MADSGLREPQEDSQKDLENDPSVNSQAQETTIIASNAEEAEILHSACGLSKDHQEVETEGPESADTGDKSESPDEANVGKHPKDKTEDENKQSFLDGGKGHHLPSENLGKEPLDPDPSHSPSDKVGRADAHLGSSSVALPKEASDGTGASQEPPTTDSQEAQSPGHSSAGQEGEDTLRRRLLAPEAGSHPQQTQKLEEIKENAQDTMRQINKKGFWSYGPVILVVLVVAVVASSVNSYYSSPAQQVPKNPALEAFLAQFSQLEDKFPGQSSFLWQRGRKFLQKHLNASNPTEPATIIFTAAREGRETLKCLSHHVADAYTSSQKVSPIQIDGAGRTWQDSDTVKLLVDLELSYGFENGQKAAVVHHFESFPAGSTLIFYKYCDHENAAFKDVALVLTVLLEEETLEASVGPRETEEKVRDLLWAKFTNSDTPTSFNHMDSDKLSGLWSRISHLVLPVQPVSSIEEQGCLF

[6] = E. coli growth modulation, two-sided OD650, primary screen, E. coli filamentation project, strain DRC41, 24 h (AID 1093); conditions: OD650, 24 h, higher = more signal, called active from +8 up or from −8 down;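 note: MC1000 strain lacking acrAB efflux and sulA so SOS filamentation is blocked; test concentration not given here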
[7] = small-molecule microarray binders of probe aLefty2, primary screen, biochemical, biotinylated probe, 635/667 nm fluorescence (AID 1094); conditions: higher = more signal;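 note: score merges spot fluorescence near 667 nm with spot signal-to-noise ratio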
[8] = test system: Noggin (protein binding on small-molecule microarray); test: Noggin binders on small-molecule microarray, primary screen, biochemical, 635/667 nm fluorescence (AID 1095); conditions: 635 nm fluorescence, higher = more signal;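 note: score merges 667 nm feature fluorescence with signal to noise over triplicate slides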
[9] = target: Neurogenic locus notch homolog protein 3 (Homo sapiens) (UniProt Q9UM47); test: NOTCH3 binders on small-molecule microarray, primary screen, biochemical, 635/667 nm fluorescence (AID 1096); conditions: NOTCH3 binding, 635 nm fluorescence, higher = more signal
Chain of Neurogenic locus notch homolog protein 3 (Homo sapiens) (Q9UM47 whole entry, looked up): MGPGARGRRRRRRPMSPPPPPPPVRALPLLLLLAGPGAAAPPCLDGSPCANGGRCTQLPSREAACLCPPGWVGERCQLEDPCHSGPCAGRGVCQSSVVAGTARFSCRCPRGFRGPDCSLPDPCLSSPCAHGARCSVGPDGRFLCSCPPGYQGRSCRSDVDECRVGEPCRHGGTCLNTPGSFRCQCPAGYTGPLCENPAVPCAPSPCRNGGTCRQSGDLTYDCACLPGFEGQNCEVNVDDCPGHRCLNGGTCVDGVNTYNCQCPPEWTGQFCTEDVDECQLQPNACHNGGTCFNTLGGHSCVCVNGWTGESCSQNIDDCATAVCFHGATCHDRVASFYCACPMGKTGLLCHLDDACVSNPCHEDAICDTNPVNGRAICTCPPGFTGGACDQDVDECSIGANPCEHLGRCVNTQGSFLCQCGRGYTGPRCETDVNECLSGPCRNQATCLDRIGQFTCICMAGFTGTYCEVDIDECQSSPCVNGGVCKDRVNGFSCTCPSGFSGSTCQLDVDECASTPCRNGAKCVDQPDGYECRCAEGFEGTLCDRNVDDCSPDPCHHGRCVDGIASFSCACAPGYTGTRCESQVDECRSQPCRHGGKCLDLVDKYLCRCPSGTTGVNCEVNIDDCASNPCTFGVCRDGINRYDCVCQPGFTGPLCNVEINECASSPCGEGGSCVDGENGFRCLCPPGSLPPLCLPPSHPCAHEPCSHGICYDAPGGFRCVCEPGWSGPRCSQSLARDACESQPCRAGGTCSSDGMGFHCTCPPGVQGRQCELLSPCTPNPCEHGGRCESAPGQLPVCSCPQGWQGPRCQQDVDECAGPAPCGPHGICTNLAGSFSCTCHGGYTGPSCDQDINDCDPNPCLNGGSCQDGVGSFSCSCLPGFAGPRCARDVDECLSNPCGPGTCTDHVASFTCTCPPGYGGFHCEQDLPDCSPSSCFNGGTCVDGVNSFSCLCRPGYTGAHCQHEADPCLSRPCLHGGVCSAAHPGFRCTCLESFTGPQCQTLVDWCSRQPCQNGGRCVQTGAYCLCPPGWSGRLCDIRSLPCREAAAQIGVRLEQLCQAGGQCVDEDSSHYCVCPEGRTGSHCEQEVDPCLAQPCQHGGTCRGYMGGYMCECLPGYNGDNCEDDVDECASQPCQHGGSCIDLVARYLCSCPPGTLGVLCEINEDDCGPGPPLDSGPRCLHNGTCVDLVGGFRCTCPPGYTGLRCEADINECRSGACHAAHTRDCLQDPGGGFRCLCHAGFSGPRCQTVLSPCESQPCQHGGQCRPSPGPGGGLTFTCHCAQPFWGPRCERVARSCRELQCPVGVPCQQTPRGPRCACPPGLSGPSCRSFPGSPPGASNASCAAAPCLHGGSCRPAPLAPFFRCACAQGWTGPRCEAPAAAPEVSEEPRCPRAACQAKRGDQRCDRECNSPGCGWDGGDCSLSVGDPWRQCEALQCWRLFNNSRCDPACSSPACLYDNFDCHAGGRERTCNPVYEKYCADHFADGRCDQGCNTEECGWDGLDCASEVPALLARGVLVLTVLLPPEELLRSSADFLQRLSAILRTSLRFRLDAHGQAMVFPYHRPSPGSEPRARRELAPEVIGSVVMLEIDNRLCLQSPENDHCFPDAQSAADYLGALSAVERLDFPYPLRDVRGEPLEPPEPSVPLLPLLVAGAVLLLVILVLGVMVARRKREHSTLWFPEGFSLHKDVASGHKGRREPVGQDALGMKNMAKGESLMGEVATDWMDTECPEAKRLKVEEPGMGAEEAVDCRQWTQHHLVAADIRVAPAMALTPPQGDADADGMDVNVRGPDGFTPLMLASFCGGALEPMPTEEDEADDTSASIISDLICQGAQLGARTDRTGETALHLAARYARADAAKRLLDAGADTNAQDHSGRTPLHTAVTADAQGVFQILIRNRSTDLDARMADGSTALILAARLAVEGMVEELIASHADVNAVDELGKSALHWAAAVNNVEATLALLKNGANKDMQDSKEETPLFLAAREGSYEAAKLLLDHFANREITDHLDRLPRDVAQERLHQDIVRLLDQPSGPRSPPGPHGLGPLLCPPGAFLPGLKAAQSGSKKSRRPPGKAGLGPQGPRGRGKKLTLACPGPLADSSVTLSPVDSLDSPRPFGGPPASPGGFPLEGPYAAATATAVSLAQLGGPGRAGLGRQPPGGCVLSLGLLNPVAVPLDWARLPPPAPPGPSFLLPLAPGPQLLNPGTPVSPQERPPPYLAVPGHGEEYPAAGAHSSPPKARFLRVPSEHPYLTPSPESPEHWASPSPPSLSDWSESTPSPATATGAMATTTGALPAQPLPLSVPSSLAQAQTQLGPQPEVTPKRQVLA

[10] = small-molecule microarray binders of probe aEGFR, primary screen, biochemical, biotinylated probe, 635/667 nm fluorescence (AID 1097); conditions: higher = more signal;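 note: probe is a biotinylated anti-EGFR antibody binding compounds printed on slides; score combines fluorescence near 667 nm and signal to noise of each spot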

SMILES | composite z-score [1] | z-score [2] | z-score [3] | z-score [4] | composite z-score [5] | z-score [6] | composite z-score [7] | composite z-score [8] | composite z-score [9] | composite z-score [10]
O=C1C[C@@](C(=O)NC2CC2)(c2ccc([N+](=O)[O-])cc2)[C@@H](c2ccc(CO)cc2I)N1C1CCCCC1 | 1.53 | -0.457 (inactive) | -0.173 (inactive) | 1.45 (inactive) | 2.82 | 0.233 (inactive) | -0.05 | 1.25 | 1.07 | -0.0828
COc1cccc(-c2cccc(=O)o2)c1 | 0.274 | -1.24 (inactive) | -3.46 (inactive) | 1.42 (inactive) | -0.33 | 0.696 (inactive) | 0.716 | 0.335 | -0.476 | 0.08
Oc1ccc2cc[n+](Cc3sc4ccccc4c3Cl)cc2c1 | 0.599 | 0.0335 (inactive) | -1.43 (inactive) | 2.3 (inactive) | 3.37 | -1.82 (inactive) | 0.217 | 0.311 | 0.207 | -0.0409
C=C(CCCC)/C(=C/C[C@H](OC(C)=O)c1ccccc1OCCO)c1cc(C(=O)OC)ccc1OC | -0.0836 | 0.556 (inactive) | -0.886 (inactive) | -0.24 (inactive) | 0.405 | 1.18 (inactive) | -0.171 | -0.035 | 0.212 | -0.126
O=C1C[C@@](C(=O)NCCN2CCOCC2)(c2ccc([N+](=O)[O-])cc2)[C@@H](c2ccc(CO)cc2I)N1CC12CC3CC(CC(C3)C1)C2 | 1.54 | -24.9 (active) | -5.93 (inactive) | 0.0788 (inactive) | 3.2 | -0.981 (inactive) | -0.112 | 1.2 | 1.08 | -0.0381
CC(C)N1C(=O)[C@@]2(Cc3ccccc31)c1ccccc1C(=O)N(Cc1ccccc1Cl)[C@H]2c1ccc(CO)cc1 | 0.477 | -1.05 (inactive) | -1.17 (inactive) | -2.86 (inactive) | -0.203 | -1.25 (inactive) | -0.153 | -0.665 | -0.942 | -0.152
C=C(C)[C@@H]1CC=C(C(O)C2C=CC3C(=O)N(c4ccccc4)C(=O)C3N2Nc2ccccc2)CC1 (stereo not given in full) | 1.55 | 0.0118 (inactive) | 0.0527 (inactive) | 0.0587 (inactive) | 3.32 | -0.784 (inactive) | 0.467 | 0.302 | 1.05 | 0.34
C=C(COC)/C(=C/C[C@H](OC(C)=O)c1ccc(CO)o1)c1cc(C(=O)OC)ccc1OC | 0.404 | 0.517 (inactive) | -0.131 (inactive) | 0.0604 (inactive) | 1.67 | 0.796 (inactive) | -0.142 | 0.493 | 0.217 | -0.284
COc1ccc([Si](C)(C)[C@@H]2[C@@H](CCO)O[C@]3(C(=O)N(Cc4ccc(N(C=O)c5ccccc5)cc4)c4ccccc43)[C@H]2C)cc1 | 0.883 | 1.47 (inactive) | 0.552 (inactive) | 25.3 (active) | 0.758 | 0.0689 (inactive) | 0.122 | 0.445 | 0.332 | -0.0466
O=C1O[C@@H](c2ccccc2)[C@@H](c2ccccc2)N2[C@@H](c3ccccc3OCCO)[C@]3(C(=O)Nc4ccccc43)[C@@H](C(=O)Nc3nc4ccccc4s3)[C@H]12 | 1.53 | 1.13 (inactive) | -0.205 (inactive) | 2.85 (inactive) | 3.22 | 1.26 (inactive) | -0.215 | 1.53 | 1.04 | 0.148
CC(C)[Si]1(C(C)C)O[C@@H](c2ccccc2)c2cc(-c3ccc(-c4ccc(Cl)c(Cl)c4)o3)nc(-c3ccccc3)c21 | 0.985 | -0.585 (inactive) | -0.764 (inactive) | 0.167 (inactive) | 1.22 | -1.22 (inactive) | -0.0809 | -0.262 | 0.123 | -0.108
COc1ccc(CCNC(=O)[C@@]2(C)c3ccccc3C(=O)N(C(C)C)[C@H]2c2ccc(CO)cc2)cc1 | 0.601 | -0.122 (inactive) | -0.366 (inactive) | -0.321 (inactive) | 2.15 | 0.721 (inactive) | -0.107 | 0.456 | -0.399 | 0.0117
CN(C)CCCCCCNC(=O)[C@H]1C[C@H]2C(=O)N3CCC[C@H]3C(=O)N2[C@H]1c1ccc(O)cc1 | 1.53 | -0.389 (inactive) | -1.4 (inactive) | 0.24 (inactive) | 2.9 | 1.95 (inactive) | 0.172 | 1.74 | 1.07 | 0.475
COC(=O)[C@@]1(Cc2ccc(OC)cc2)[C@H]2c3cc(C(=O)N(C)C)n(C)c3C[C@H]2CN1C(=O)c1ccccc1 | 1.4 | 0.116 (inactive) | -0.756 (inactive) | 9.05 (active) | 3.73 | -1.63 (inactive) | 0.654 | 0.727 | 1.02 | 0.382
